Measurements as given in ChEMBL document CHEMBL3988442, “University of Dundee, Small-Polar-MMV Screening Library” (2021).

What follows are molecules tested against T1, Arginase-2, mitochondrial (Homo sapiens) (UniProt P78540) (assay: in vitro enzyme assay to detect the production of urea directly proportional to the activity of Arginase II). Details: 33.3 µM.
T1 sequence (whole entry): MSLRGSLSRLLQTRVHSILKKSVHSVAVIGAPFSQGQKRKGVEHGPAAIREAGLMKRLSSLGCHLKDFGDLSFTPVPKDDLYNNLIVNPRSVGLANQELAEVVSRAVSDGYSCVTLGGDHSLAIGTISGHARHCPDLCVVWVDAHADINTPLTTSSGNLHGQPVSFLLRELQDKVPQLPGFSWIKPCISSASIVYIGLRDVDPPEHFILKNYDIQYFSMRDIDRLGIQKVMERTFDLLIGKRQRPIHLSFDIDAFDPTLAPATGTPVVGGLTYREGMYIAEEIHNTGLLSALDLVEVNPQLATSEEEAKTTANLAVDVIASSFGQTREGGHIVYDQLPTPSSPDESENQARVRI
Type: functional
Set-up: scale not given: in the data most compounds retested in dose-response had high values

Question: For `Cc1ccccc1CNC(=O)Cc1c(C)nc2cc(=O)[nH]n2c1C`, which Percent Effect is on record?
Answer: Its Percent Effect is -4.21%.

Question: How did the Percent Effect turn out when `CC(Cn1ccnc1)NC(=O)C1(c2ccc(F)cc2)CC1` (stereo not given) was run?
Answer: Its Percent Effect is -3.42%.

Question: For `O=C1NC(c2ccccc2)=N[C@@]12CC[C@@H]1CN(Cc3ccco3)C[C@@H]12`, which Percent Effect is on record?
Answer: The Percent Effect was -47.5%.

Question: Which Percent Effect does the source give for `Cc1nc(CO[C@@H]2CN(Cc3cnn(C)c3)[C@@H]3COC[C@@H]32)cs1` here?
Answer: The Percent Effect was 1.6%.

Question: With `COCC(=O)N1CCC[C@]2(C(=O)N(C)C)CN(c3ccccn3)C[C@@H]2C1` as the molecule, how does the Percent Effect read?
Answer: Its Percent Effect is -50.4%.

Question: `O=C(c1ccc(Br)o1)N1CCCC(n2cncn2)C1` (stereo not given) was tested. Which Percent Effect did it give?
Answer: The Percent Effect was -2.21%.

Question: How did the Percent Effect turn out when `CCCOc1ccc(NC(=O)NCCC(=O)N(C)C)cc1Cl` was run?
Answer: Its Percent Effect is 0.909%.

Question: For `COCCNC(=O)C1(c2ccccc2C)CCOCC1`, which Percent Effect is on record?
Answer: The Percent Effect was 4.81%.

Question: Which Percent Effect does the source give for `O=C(CN1CCN(CC(O)C2CC2)CC1)NCc1ccc(F)cc1` (stereo not given) here?
Answer: Its Percent Effect is 9.68%.

Question: For `Cc1cnn(CCNCc2nc(COc3ccc(F)cc3)no2)c1`, which Percent Effect is on record?
Answer: Its Percent Effect is 1.92%.

Question: How did the Percent Effect turn out when `CN(C)C(=O)Cc1nc(CN2CCn3c(nnc3C3CC3)C2)cs1` was run?
Answer: Its Percent Effect is -2.4%.

Question: Which Percent Effect does the source give for `CC(C)c1ncc2c(n1)CN(Cc1nc(-c3cccs3)no1)CC2` here?
Answer: The Percent Effect was 2.4%.

Question: Which Percent Effect does the source give for `Cc1n[nH]cc1CNc1ccc2c(c1)N(C(=O)OC(C)(C)C)CCC2` here?
Answer: The Percent Effect was -8.28%.

Question: Which Percent Effect does the source give for `CCn1cc(N2Cc3nc(N)ncc3C2=O)cn1` here?
Answer: The Percent Effect was -20.6%.

Question: Which Percent Effect does the source give for `Cc1cccc(-c2ccc(C(=O)NCC(C)(C)C(N)=O)c(=O)[nH]2)c1` here?
Answer: The Percent Effect was -2.81%.

Question: Which Percent Effect does the source give for `CN(C)C(=O)CN1CCCC2(CCN(c3ccsc3)C2=O)C1` (stereo not given) here?
Answer: Its Percent Effect is 0.233%.

Question: With `Cc1nc(N2CCCC2)ncc1-c1cc(O)nc(N2CCCC2)n1` as the molecule, how does the Percent Effect read?
Answer: Its Percent Effect is -2.64%.

Question: Which Percent Effect does the source give for `O=C(c1ccc(C2CCCO2)s1)N1CCS(=O)(=O)CC1` (stereo not given) here?
Answer: The Percent Effect was 1.91%.

Question: `OC(CN1CCN(Cc2nnc(C3CC3)o2)CC1)c1ccccc1` (stereo not given) was tested. Which Percent Effect did it give?
Answer: Its Percent Effect is 1.9%.

Question: `CC(=O)c1cc(CC(=O)NCc2ccc(CN(C)C)cc2)cs1` was tested. Which Percent Effect did it give?
Answer: The Percent Effect was 0.476%.

The molecules below were run against T2, Proteasome subunit beta (Trypanosoma cruzi) (UniProt O96673) (assay: Trypanosoma cruzi proteasome chymotrypsin-like activity (TcProtChymo) assay.). Details: 9.37 µM.
T2 sequence (whole entry): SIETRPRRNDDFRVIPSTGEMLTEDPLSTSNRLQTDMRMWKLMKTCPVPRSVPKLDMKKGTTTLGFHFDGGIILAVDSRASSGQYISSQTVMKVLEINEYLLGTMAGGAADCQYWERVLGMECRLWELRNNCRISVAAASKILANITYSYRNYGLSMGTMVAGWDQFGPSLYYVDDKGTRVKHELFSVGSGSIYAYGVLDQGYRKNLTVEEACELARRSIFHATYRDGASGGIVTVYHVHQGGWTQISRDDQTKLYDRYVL
Type: functional
Set-up: scale not given: in the data most compounds retested in dose-response had high values

Question: `COCCn1ccc(NC(=O)Nc2cccnc2)n1` was tested. Which Percent Effect did it give?
Answer: Its Percent Effect is 15.6%.

Question: How did the Percent Effect turn out when `CCN(C(=O)CCCOc1ccccc1F)c1ccncc1` was run?
Answer: The Percent Effect was 10.1%.

Question: `O=C(NC1CC1)[C@@H]1CCO[C@@H]2CCN(C3CCOCC3)C[C@@H]21` was tested. Which Percent Effect did it give?
Answer: Its Percent Effect is 3.49%.

Question: With `Cc1nc(C)n(CC2CCCN(c3ncnc4sccc34)C2)n1` (stereo not given) as the molecule, how does the Percent Effect read?
Answer: Its Percent Effect is 9.91%.

Question: With `Cc1nn(C)c(Cl)c1C1CCCN1C(=O)c1cc(Cl)c[nH]1` (stereo not given) as the molecule, how does the Percent Effect read?
Answer: Its Percent Effect is -1.62%.

Question: With `COc1c(C2CCCN2Cc2csc(C(C)C)n2)c(C)nn1C` (stereo not given) as the molecule, how does the Percent Effect read?
Answer: Its Percent Effect is 17.6%.

Question: With `CNc1cncc(C2CCCN2Cc2ccccn2)n1` (stereo not given) as the molecule, how does the Percent Effect read?
Answer: Its Percent Effect is 29.5%.

Question: How did the Percent Effect turn out when `CC(=O)Nc1nc(C(=O)N2CCCC2Cn2cc(C)cn2)cs1` (stereo not given) was run?
Answer: The Percent Effect was 14.5%.

Question: How did the Percent Effect turn out when `O=C(NCCN1CCCCCC1=O)c1ccn(-c2ccc(F)cc2)n1` was run?
Answer: The Percent Effect was 15.5%.

Question: With `O=C(NCCCn1cccn1)N1CCCC1c1ccncc1` (stereo not given) as the molecule, how does the Percent Effect read?
Answer: The Percent Effect was 15.3%.

Question: For `CC(C)c1nnc(NC(=O)NCc2ccnc(N(C)C)c2)s1`, which Percent Effect is on record?
Answer: The Percent Effect was 15.8%.

Question: For `CC(NC(=O)N(C)Cc1ccc(Cl)s1)c1ccccn1` (stereo not given), which Percent Effect is on record?
Answer: Its Percent Effect is 6.86%.

Question: For `CCc1nnc2n1CCN(C(=O)c1cnc3ccccc3n1)C2`, which Percent Effect is on record?
Answer: Its Percent Effect is 12.5%.

Question: With `O=C(c1ccccc1N1CCOCC1)N1CCCC(n2cccn2)C1` (stereo not given) as the molecule, how does the Percent Effect read?
Answer: The Percent Effect was 3.06%.

Question: How did the Percent Effect turn out when `CSc1ccc(NC(=O)Nc2ccc3c(c2)N(S(C)(=O)=O)CC3)cc1` was run?
Answer: The Percent Effect was 27.9%.

Question: For `OCC1CCCN1c1cc(NCCc2c[nH]c3ccccc23)ncn1` (stereo not given), which Percent Effect is on record?
Answer: The Percent Effect was 18.6%.

Question: For `CC1CCN(C(CNC(=O)CCn2cccn2)c2cccs2)CC1` (stereo not given), which Percent Effect is on record?
Answer: The Percent Effect was 26.5%.

Question: For `CSCC[C@H](N)C(=O)NCc1cc2n(n1)CCCN(C(=O)C1CCC1)C2`, which Percent Effect is on record?
Answer: The Percent Effect was 10.5%.

Question: `COC(=O)c1ccc(N2CCN(C(=O)c3ccncc3)C(C)C2)cc1` (stereo not given) was tested. Which Percent Effect did it give?
Answer: The Percent Effect was 10.1%.

Question: `Cc1cccnc1NCCNC(=O)[C@H]1CNC[C@@H](C(=O)N2CCCC2)C1` was tested. Which Percent Effect did it give?
Answer: Its Percent Effect is 10.5%.

Question: For `Cc1ccccc1CNC(=O)Cc1c(C)nc2cc(=O)[nH]n2c1C`, which Percent Effect is on record?
Answer: Its Percent Effect is 4.18%.

Question: `CC(Cn1ccnc1)NC(=O)C1(c2ccc(F)cc2)CC1` (stereo not given) was tested. Which Percent Effect did it give?
Answer: The Percent Effect was 4.83%.

Question: Which Percent Effect does the source give for `O=C1NC(c2ccccc2)=N[C@@]12CC[C@@H]1CN(Cc3ccco3)C[C@@H]12` here?
Answer: The Percent Effect was -0.513%.

Question: Which Percent Effect does the source give for `Cc1nc(CO[C@@H]2CN(Cc3cnn(C)c3)[C@@H]3COC[C@@H]32)cs1` here?
Answer: Its Percent Effect is 7.96%.

Question: How did the Percent Effect turn out when `COCC(=O)N1CCC[C@]2(C(=O)N(C)C)CN(c3ccccn3)C[C@@H]2C1` was run?
Answer: Its Percent Effect is 16.2%.

Question: `O=C(c1ccc(Br)o1)N1CCCC(n2cncn2)C1` (stereo not given) was tested. Which Percent Effect did it give?
Answer: The Percent Effect was 4.04%.

Question: For `CCCOc1ccc(NC(=O)NCCC(=O)N(C)C)cc1Cl`, which Percent Effect is on record?
Answer: Its Percent Effect is 19%.

Question: `COCCNC(=O)C1(c2ccccc2C)CCOCC1` was tested. Which Percent Effect did it give?
Answer: Its Percent Effect is 0.18%.

Question: With `O=C(CN1CCN(CC(O)C2CC2)CC1)NCc1ccc(F)cc1` (stereo not given) as the molecule, how does the Percent Effect read?
Answer: The Percent Effect was 13.1%.

Question: How did the Percent Effect turn out when `Cc1cnn(CCNCc2nc(COc3ccc(F)cc3)no2)c1` was run?
Answer: Its Percent Effect is 12.7%.

Question: How did the Percent Effect turn out when `CN(C)C(=O)Cc1nc(CN2CCn3c(nnc3C3CC3)C2)cs1` was run?
Answer: The Percent Effect was 10.8%.

Question: For `CC(C)c1ncc2c(n1)CN(Cc1nc(-c3cccs3)no1)CC2`, which Percent Effect is on record?
Answer: Its Percent Effect is 2.33%.

Question: Which Percent Effect does the source give for `Cc1n[nH]cc1CNc1ccc2c(c1)N(C(=O)OC(C)(C)C)CCC2` here?
Answer: Its Percent Effect is 7.65%.

Question: With `CCn1cc(N2Cc3nc(N)ncc3C2=O)cn1` as the molecule, how does the Percent Effect read?
Answer: The Percent Effect was 13.9%.

Question: Which Percent Effect does the source give for `Cc1cccc(-c2ccc(C(=O)NCC(C)(C)C(N)=O)c(=O)[nH]2)c1` here?
Answer: Its Percent Effect is 5.41%.

Question: For `CN(C)C(=O)CN1CCCC2(CCN(c3ccsc3)C2=O)C1` (stereo not given), which Percent Effect is on record?
Answer: The Percent Effect was 7.84%.

Question: How did the Percent Effect turn out when `Cc1nc(N2CCCC2)ncc1-c1cc(O)nc(N2CCCC2)n1` was run?
Answer: Its Percent Effect is 7.76%.

Question: Which Percent Effect does the source give for `O=C(c1ccc(C2CCCO2)s1)N1CCS(=O)(=O)CC1` (stereo not given) here?
Answer: Its Percent Effect is 17.1%.

Question: Which Percent Effect does the source give for `OC(CN1CCN(Cc2nnc(C3CC3)o2)CC1)c1ccccc1` (stereo not given) here?
Answer: The Percent Effect was -3.19%.

Question: How did the Percent Effect turn out when `CC(=O)c1cc(CC(=O)NCc2ccc(CN(C)C)cc2)cs1` was run?
Answer: The Percent Effect was -1.21%.
